Each compound was assayed against Mitogen-activated protein kinase 11 (Homo sapiens) (UniProt Q15759). Conditions: at 1 µM.
Sequence of Mitogen-activated protein kinase 11 (Homo sapiens) (Q15759 whole entry): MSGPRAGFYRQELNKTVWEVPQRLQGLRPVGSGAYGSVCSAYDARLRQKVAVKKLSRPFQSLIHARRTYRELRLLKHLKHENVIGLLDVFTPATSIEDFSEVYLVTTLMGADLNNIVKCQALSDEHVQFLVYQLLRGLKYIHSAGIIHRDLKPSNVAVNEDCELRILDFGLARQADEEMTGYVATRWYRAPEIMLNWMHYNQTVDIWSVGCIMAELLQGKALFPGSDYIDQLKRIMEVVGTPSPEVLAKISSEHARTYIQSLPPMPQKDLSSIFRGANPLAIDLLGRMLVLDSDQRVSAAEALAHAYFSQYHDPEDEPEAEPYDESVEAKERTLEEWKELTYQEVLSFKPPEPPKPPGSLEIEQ

First: ON=C1CCc2cc(-c3nc(C4CCNCC4)[nH]c3-c3ccncc3)ccc21
Second: Oc1cccc(-c2nc(-c3ccccc3)[nH]c2-c2ccncc2)c1
The inhibition of the first is lower: 33.1% for the first, 47.7% for the second.

Going from O=C1Nc2ccc(-c3cccnc3)cc2C1=Cc1cc(Br)c(O)c(Br)c1 to NS(=O)(=O)c1cccc(-c2cc3ccncc3cc2OCc2ccccc2)c1, the inhibition rises from 1.36% to 5.6%.

Compared with CCOc1nccc2c1nc(-c1nonc1N)n2CC, CN(C)CCCn1c(-c2nonc2N)nc2cnccc21 is higher in inhibition: 7.56% for the first, 8.3% for the second.

Going from c1ccc(Cc2nc3ccc(Nc4ncnc5ccccc45)cc3[nH]2)cc1 to Cc1ccc2c(-c3ccnc(Nc4cccc(C(F)(F)F)c4)n3)c(-c3ccccc3)nn2n1, the inhibition rises from 2.79% to 45.1%.

First: O=C(Nc1ccc(Oc2ccc3[nH]c(NC(=O)c4ccco4)nc3c2)cc1)Nc1cc(C(F)(F)F)ccc1F
Second: COC(=O)Nc1nc2cc(Oc3ccc(NC(=O)Nc4cccc(Br)c4)cc3)ccc2[nH]1
The inhibition of the first is higher: 31.7% for the first, 17% for the second.

First: FC(F)(F)c1ccc(-c2nn3ncccc3c2-c2ccnc(Nc3ccc4c(c3)OCCO4)n2)cc1
Second: N#Cc1cccc(Nc2nccc(-c3cnn4ncccc34)n2)c1
The inhibition of the first is higher: 36.8% for the first, 14% for the second.

Going from COc1cc2ncnc(Nc3ccc(C)c(O)c3)c2cc1OC to COc1cc(/C=N/Nc2ncnc3c2cnn3C(C)C)ccc1O, the inhibition falls from 17.4% to 2.61%.

Going from c1ccc(Nc2ncc(-c3ccccc3)o2)cc1 to CCS(=O)(=O)c1ccc(OC)c(Nc2ncc(-c3cccc(OC)c3)o2)c1, the inhibition falls from 5.93% to 5.17%.

First: Cc1ccc(NC(=O)CC2CC2)cc1-c1ccc(C(=O)NCC2CC2)cc1
Second: CS(=O)(=O)Nc1cccc(-c2ccc3c(NC(=O)C4CC4)n[nH]c3c2)c1
The inhibition of the first is higher: 60.8% for the first, 10.1% for the second.

First: OCc1ccc(-c2nc(-c3ccccn3)c(-c3ccc4c(c3)OCO4)[nH]2)cc1
Second: NS(=O)(=O)c1ccc(-c2cc3ccncc3cc2OCc2ccccc2)cc1
The inhibition of the first is lower: 4.4% for the first, 6.57% for the second.

First: Cc1ccc(Nc2ccnc(Nc3cccc(C(N)=O)c3)n2)cc1O
Second: NC(=O)c1cccc(Nc2nccc(Nc3cccc(F)c3)n2)c1
The inhibition of the first is higher: 17.7% for the first, 1.67% for the second.

Compared with CN(c1ccc(NC(=O)Nc2ccc(OC(F)(F)F)cc2)cc1)c1ccnc(Nc2cccc(S(N)(=O)=O)c2)n1, NS(=O)(=O)c1ccc(Nc2cc(-c3cccc(O)c3)n[nH]2)cc1 is lower in inhibition: 16.7% for the first, 9.77% for the second.

Going from CN(C)C(=O)O[C@@H]1CN[C@@H](C#Cc2cc3ncnc(Nc4ccc(OCc5cccc(F)c5)c(Cl)c4)c3s2)C1 to COc1cc2ncn(-c3cc(OCc4ccccc4S(C)(=O)=O)c(C#N)s3)c2cc1OC, the inhibition rises from 6.17% to 6.97%.

Going from N#Cc1c(NC(=O)c2ccccc2F)sc2c1CCCC2 to NC(=O)c1sc(-n2cnc3ccccc32)cc1OCc1ccccc1Br, the inhibition rises from 2.26% to 4.68%.

First: COc1cccc(-n2nc(C)c3c(N/N=C(\C)c4ccncc4)ncnc32)c1
Second: COc1cccc(-n2ncc3c(N/N=C/c4ccc(C)cc4)ncnc32)c1
The inhibition of the first is lower: 0.17% for the first, 4.42% for the second.

Going from COc1cccc(-n2ncc3c(N/N=C/c4ccc(S(C)(=O)=O)cc4)ncnc32)c1 to NS(=O)(=O)c1ccc(N/N=C2\C(=O)Nc3ccc(Cl)cc32)cc1, the inhibition rises from 1.99% to 5.91%.

Going from Cc1cc(O)cc(C)c1/C=C/c1cncc(C(=O)N(C)C)c1 to Cc1cc(Cl)cc2c1NC(=O)C2=NNc1ccc(S(N)(=O)=O)cc1, the inhibition falls from 8.48% to 7.2%.

These compounds were tested against T1, Mitogen-activated protein kinase 13 (Homo sapiens) (UniProt O15264). Conditions: at 0.1 µM.
T1 sequence (whole entry): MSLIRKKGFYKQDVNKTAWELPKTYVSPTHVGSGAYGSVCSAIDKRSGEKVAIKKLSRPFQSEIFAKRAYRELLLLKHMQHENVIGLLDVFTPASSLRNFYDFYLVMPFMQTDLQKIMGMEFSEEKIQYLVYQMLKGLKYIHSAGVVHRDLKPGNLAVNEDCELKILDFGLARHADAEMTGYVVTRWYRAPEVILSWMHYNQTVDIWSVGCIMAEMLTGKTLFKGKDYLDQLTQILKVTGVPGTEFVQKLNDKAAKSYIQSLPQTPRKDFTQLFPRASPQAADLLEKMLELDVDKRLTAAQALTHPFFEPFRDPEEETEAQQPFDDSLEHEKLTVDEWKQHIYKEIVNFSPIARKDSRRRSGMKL

Compared with ON=C1CCc2cc(-c3nc(C4CCNCC4)[nH]c3-c3ccncc3)ccc21, Oc1cccc(-c2nc(-c3ccccc3)[nH]c2-c2ccncc2)c1 is higher in inhibition: -0.29% for the first, 1.41% for the second.

First: O=C1Nc2ccc(-c3cccnc3)cc2C1=Cc1cc(Br)c(O)c(Br)c1
Second: NS(=O)(=O)c1cccc(-c2cc3ccncc3cc2OCc2ccccc2)c1
The inhibition of the first is higher: 1.39% for the first, -1.11% for the second.

Going from CCOc1nccc2c1nc(-c1nonc1N)n2CC to CN(C)CCCn1c(-c2nonc2N)nc2cnccc21, the inhibition falls from 2.58% to 1.23%.

Compared with c1ccc(Cc2nc3ccc(Nc4ncnc5ccccc45)cc3[nH]2)cc1, Cc1ccc2c(-c3ccnc(Nc4cccc(C(F)(F)F)c4)n3)c(-c3ccccc3)nn2n1 is lower in inhibition: 4.91% for the first, 4.66% for the second.

First: O=C(Nc1ccc(Oc2ccc3[nH]c(NC(=O)c4ccco4)nc3c2)cc1)Nc1cc(C(F)(F)F)ccc1F
Second: COC(=O)Nc1nc2cc(Oc3ccc(NC(=O)Nc4cccc(Br)c4)cc3)ccc2[nH]1
The inhibition of the first is lower: 1.18% for the first, 2.44% for the second.

First: FC(F)(F)c1ccc(-c2nn3ncccc3c2-c2ccnc(Nc3ccc4c(c3)OCCO4)n2)cc1
Second: N#Cc1cccc(Nc2nccc(-c3cnn4ncccc34)n2)c1
The inhibition of the first is lower: 5.26% for the first, 12.9% for the second.

First: COc1cc2ncnc(Nc3ccc(C)c(O)c3)c2cc1OC
Second: COc1cc(/C=N/Nc2ncnc3c2cnn3C(C)C)ccc1O
The inhibition of the first is lower: -2.57% for the first, 1.12% for the second.

First: c1ccc(Nc2ncc(-c3ccccc3)o2)cc1
Second: CCS(=O)(=O)c1ccc(OC)c(Nc2ncc(-c3cccc(OC)c3)o2)c1
The inhibition of the first is higher: 4.95% for the first, 1.24% for the second.

Compared with Cc1ccc(NC(=O)CC2CC2)cc1-c1ccc(C(=O)NCC2CC2)cc1, CS(=O)(=O)Nc1cccc(-c2ccc3c(NC(=O)C4CC4)n[nH]c3c2)c1 is lower in inhibition: 3.22% for the first, -1.65% for the second.

First: OCc1ccc(-c2nc(-c3ccccn3)c(-c3ccc4c(c3)OCO4)[nH]2)cc1
Second: NS(=O)(=O)c1ccc(-c2cc3ccncc3cc2OCc2ccccc2)cc1
The inhibition of the first is lower: 3.05% for the first, 5.51% for the second.

Going from Cc1ccc(Nc2ccnc(Nc3cccc(C(N)=O)c3)n2)cc1O to NC(=O)c1cccc(Nc2nccc(Nc3cccc(F)c3)n2)c1, the inhibition rises from -1.12% to -0.02%.

First: CN(c1ccc(NC(=O)Nc2ccc(OC(F)(F)F)cc2)cc1)c1ccnc(Nc2cccc(S(N)(=O)=O)c2)n1
Second: NS(=O)(=O)c1ccc(Nc2cc(-c3cccc(O)c3)n[nH]2)cc1
The inhibition of the first is higher: 2.86% for the first, 2.03% for the second.

Compared with CN(C)C(=O)O[C@@H]1CN[C@@H](C#Cc2cc3ncnc(Nc4ccc(OCc5cccc(F)c5)c(Cl)c4)c3s2)C1, COc1cc2ncn(-c3cc(OCc4ccccc4S(C)(=O)=O)c(C#N)s3)c2cc1OC is lower in inhibition: 1.12% for the first, 1.05% for the second.

Compared with N#Cc1c(NC(=O)c2ccccc2F)sc2c1CCCC2, NC(=O)c1sc(-n2cnc3ccccc32)cc1OCc1ccccc1Br is higher in inhibition: -1.92% for the first, 4.65% for the second.

First: COc1cccc(-n2nc(C)c3c(N/N=C(\C)c4ccncc4)ncnc32)c1
Second: COc1cccc(-n2ncc3c(N/N=C/c4ccc(C)cc4)ncnc32)c1
The inhibition of the first is lower: -0.04% for the first, 4.61% for the second.

First: COc1cccc(-n2ncc3c(N/N=C/c4ccc(S(C)(=O)=O)cc4)ncnc32)c1
Second: NS(=O)(=O)c1ccc(N/N=C2\C(=O)Nc3ccc(Cl)cc32)cc1
The inhibition of the first is higher: 1.44% for the first, 1.25% for the second.

First: Cc1cc(O)cc(C)c1/C=C/c1cncc(C(=O)N(C)C)c1
Second: Cc1cc(Cl)cc2c1NC(=O)C2=NNc1ccc(S(N)(=O)=O)cc1
The inhibition of the first is higher: 1.6% for the first, -1.04% for the second.

Source: ChEMBL document CHEMBL1961873, “Compounds: GSK PKIS; Assays: Nanosyn kinase panel” (2012)
